# Where “and” joins values, the source holds several entries; their conditions need not be identical. Identical values can stand only once. Records with an inconclusive call do not appear. Calls of active or inactive are those of the source. The calls were made as follows: active = hit-call score of the fitted dose curve at least 0.9, where 1 is the maximum; inconclusive = response in the unintended direction; inactive = score below 0.9.
# Target: Nuclear receptor subfamily 1 group I member 3 (Homo sapiens) (UniProt Q14994)
# Sequence (Q14994 whole entry, looked up): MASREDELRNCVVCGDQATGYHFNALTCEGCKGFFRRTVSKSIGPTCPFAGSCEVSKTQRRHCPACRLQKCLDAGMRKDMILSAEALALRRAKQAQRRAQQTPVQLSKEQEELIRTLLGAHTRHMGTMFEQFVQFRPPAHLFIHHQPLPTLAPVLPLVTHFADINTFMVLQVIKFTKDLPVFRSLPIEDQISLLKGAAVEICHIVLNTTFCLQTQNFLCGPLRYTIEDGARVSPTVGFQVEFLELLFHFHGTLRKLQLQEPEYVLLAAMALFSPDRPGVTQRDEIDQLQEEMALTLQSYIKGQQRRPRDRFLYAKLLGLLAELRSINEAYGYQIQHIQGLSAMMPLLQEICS
# Assay: ATG_CAR_TRANS: Attagene TRANS-FACTORIAL HepG2 Assay for human Constitutive Androstane Receptor (CAR) (AID 2282969);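 also: activators raise reporter mRNA above DMSO so AC50 marks induction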
# Conditions: HepG2 Attagene TRANS-FACTORIAL CAR reporter
# Summary of the method: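 Steps: transient transfection of HepG2 with multiple GAL4-UAS reporter units; 24 h compound incubation; RNA isolation, RT-PCR, 6-FAM primer extension, HpaI digest; capillary electrophoresis. Gain-of-signal relative to DMSO negative control.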
row,Structure (SMILES),outcome
1,COC(=O)CCC(F)(F)C(F)(F)C(F)(F)C(F)(F)F,inactive
2,CCCCCCCOC(=O)c1ccccc1C(=O)OCCCCCCC,inactive
3,OCC(F)(F)C(F)(F)C(F)(F)C(F)(F)C(F)(F)C(F)F,inactive
4,FC(F)(F)C(F)(F)C(F)(F)C(F)(F)C(F)(F)C(F)(F)CC1CO1 (stereo not given),inactive
5,CC/C=C\CCOC(=O)c1ccccc1,inactive
6,CS(C)(=O)=O,inactive
7,C=CC(F)(F)C(F)(F)C(F)(F)C(F)(F)C(F)(F)C(F)(F)C(F)(F)C(F)(F)C=C,inactive

# Target: Estrogen receptor (Homo sapiens) (UniProt P03372)
# Sequence (P03372 whole entry, looked up): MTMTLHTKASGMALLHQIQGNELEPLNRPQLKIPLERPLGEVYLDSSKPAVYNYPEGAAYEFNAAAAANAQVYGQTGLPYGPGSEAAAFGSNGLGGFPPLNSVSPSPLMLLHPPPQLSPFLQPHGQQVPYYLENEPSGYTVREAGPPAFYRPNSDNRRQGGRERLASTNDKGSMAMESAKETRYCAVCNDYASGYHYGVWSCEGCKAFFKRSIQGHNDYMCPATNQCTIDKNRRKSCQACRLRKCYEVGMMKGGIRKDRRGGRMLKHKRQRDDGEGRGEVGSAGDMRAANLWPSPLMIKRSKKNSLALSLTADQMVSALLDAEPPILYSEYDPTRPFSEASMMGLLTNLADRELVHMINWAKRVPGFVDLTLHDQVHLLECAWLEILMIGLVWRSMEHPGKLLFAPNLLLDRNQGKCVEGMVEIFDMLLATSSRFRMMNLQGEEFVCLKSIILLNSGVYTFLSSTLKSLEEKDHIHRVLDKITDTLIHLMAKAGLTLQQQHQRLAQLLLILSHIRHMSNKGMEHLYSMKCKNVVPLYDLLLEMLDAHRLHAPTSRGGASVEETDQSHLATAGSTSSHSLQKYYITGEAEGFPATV
# Assay: ATG_ERa_TRANS: Attagene TRANS-FACTORIAL HepG2 Assay for human Estrogen Receptor alpha (ERa) (AID 2282970)
# Conditions: HepG2 Attagene TRANS ERa GAL4 reporter, mRNA
# Summary of the method: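 Liver-derived HepG2 cells expressing chimeric nuclear receptor-Gal4 proteins from transient transfection were exposed for 24 hours. Gain of reporter mRNA signal versus DMSO, read by capillary electrophoresis of FAM-labelled PCR products, was recorded.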
Structure (SMILES),outcome,AC50
O=C(O)C(F)(OC(F)(F)C(F)(OC(F)(F)C(F)(OC(F)(F)C(F)(F)C(F)(F)F)C(F)(F)F)C(F)(F)F)C(F)(F)F (stereo not given),inactive,
O=C(O)C(F)(F)C(F)(F)C(F)(F)C(F)(F)C(F)(F)C(F)(F)C(F)(F)C(F)(F)Cl,,27.2 µM (active) and 31.4 µM (active)
c1ccc(-c2ccccc2-c2ccccc2)cc1,,2.75 µM (active)
CNC(=S)NC,,25.9 µM (active)
OCCCC(F)(F)C(F)(F)C(F)(F)C(F)(F)C(F)(F)C(F)(F)C(F)(F)F,,13.7 µM (active) and 13.2 µM (active)
CCN(CC)c1ccc2c(C)cc(=O)oc2c1,,25.4 µM (active)
O=C(O)C(F)(F)C(F)(F)C(F)(F)C(F)(F)C(F)(F)C(F)(F)C(F)(F)C(F)(F)C(F)(F)C(F)(F)C(F)(F)C(F)(F)C(F)(F)F,inactive,
FC(F)(F)C(F)(F)C(F)(F)C(F)(F)CCI,,13.6 µM (active)
Cc1ccc(S(=O)(=O)NCl)cc1,inactive,
C=CC(=O)OCC(F)(F)C(F)(F)C(F)(F)C(F)(F)C(F)(F)C(F)(F)C(F)(F)F,,15.6 µM (active)
C#C[C@]1(O)CC[C@H]2[C@@H]3CCc4cc(OC)ccc4[C@H]3CC[C@@]21C,,0.00914 µM (active)
O=C(O)C(F)(F)C(F)(F)OC(F)(F)F,inactive,
CCCCCCCCCCCCCCCC[N+](C)(C)Cc1ccccc1,inactive,
CCO[Si](CCC(F)(F)C(F)(F)C(F)(F)C(F)(F)C(F)(F)C(F)(F)F)(OCC)OCC,inactive,
c1ccc(B(c2ccccc2)c2ccccc2)cc1,,5.7 µM (active)
C=C(C)C(=O)OCCC(F)(F)C(F)(F)C(F)(F)C(F)(F)C(F)(C(F)(F)F)C(F)(F)F,,7.49 µM (active)
COC(=O)C1CCC(C(=O)OC)CC1 (stereo not given),inactive,

Structure (SMILES),outcome,AC50
CC(C)OC(=O)c1ccccc1C(=O)OC(C)C,,11.2 µM (active)
CCCCCCC(C)OC(=O)CCCCC(=O)OC(C)CCCCCC (stereo not given),inactive,
C=CC(F)(F)C(F)(F)C(F)(F)C(F)(F)C(F)(F)C(F)(F)C(F)(F)C(F)(F)F,inactive,
C(=C(c1ccccc1)c1ccccc1)c1ccccc1,,0.0329 µM (active)
O=C(O)C(F)(F)C(F)(F)C(F)(F)F,,108 µM (active)
OC[C@@H](O)[C@@H](O)[C@H](O)[C@@H](O)CO,,26.2 µM (active)
O=C(OCCOCCOCCOC(=O)c1ccccc1)c1ccccc1,,2 µM (active)
O=C(CC(=O)C(F)(F)C(F)(F)F)C(F)(F)F,inactive,
Oc1ccc(Nc2ccccc2)cc1,,5.96 µM (active)
COC(=O)CCC(F)(F)C(F)(F)C(F)(F)C(F)(F)F,,5.85 µM (active)
CCCCCCCOC(=O)c1ccccc1C(=O)OCCCCCCC,inactive,
OCC(F)(F)C(F)(F)C(F)(F)C(F)(F)C(F)(F)C(F)F,,5.4 µM (active)
FC(F)(F)C(F)(F)C(F)(F)C(F)(F)C(F)(F)C(F)(F)CC1CO1 (stereo not given),inactive,
CC/C=C\CCOC(=O)c1ccccc1,inactive,
CS(C)(=O)=O,inactive,
C=CC(F)(F)C(F)(F)C(F)(F)C(F)(F)C(F)(F)C(F)(F)C(F)(F)C(F)(F)C=C,,2.76 µM (active)

# Target: Steroid hormone receptor ERR1 (Homo sapiens) (UniProt P11474)
# Sequence (P11474 whole entry, looked up): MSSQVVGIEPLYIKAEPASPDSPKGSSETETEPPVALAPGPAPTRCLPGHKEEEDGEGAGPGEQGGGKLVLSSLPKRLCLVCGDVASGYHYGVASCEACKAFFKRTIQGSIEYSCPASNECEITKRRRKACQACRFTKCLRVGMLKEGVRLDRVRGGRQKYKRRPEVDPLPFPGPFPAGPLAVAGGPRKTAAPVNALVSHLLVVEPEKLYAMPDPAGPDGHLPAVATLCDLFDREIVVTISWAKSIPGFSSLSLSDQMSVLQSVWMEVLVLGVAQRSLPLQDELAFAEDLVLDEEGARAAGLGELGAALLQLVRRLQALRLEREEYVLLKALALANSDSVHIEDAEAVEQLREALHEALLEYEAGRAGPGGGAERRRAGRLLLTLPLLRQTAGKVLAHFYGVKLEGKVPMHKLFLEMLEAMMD
# Assay: ATG_ERRa_TRANS: Attagene TRANS-FACTORIAL HepG2 Assay for human Estrogen-Related Receptor alpha (ERRa) (AID 2282971)
# Conditions: HepG2 Attagene TRANS reporter, ERRa transactivation
# Summary of the method: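 Reporter transcript induction was quantified by RT-PCR and capillary electrophoresis of FAM-labelled, HpaI-cut products after 24 h treatment of HepG2 cells carrying transiently transfected GAL4-UAS reporter units and an exogenous ERRa-Gal4 fusion; activity scored as increase over DMSO.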
row,Structure (SMILES),outcome
1,OCCCC(F)(F)C(F)(F)C(F)(F)C(F)(F)C(F)(F)C(F)(F)C(F)(F)F,inactive
2,O=C(O)C(F)(F)C(F)(F)C(F)(F)C(F)(F)C(F)(F)C(F)(F)C(F)(F)C(F)(F)C(F)(F)C(F)(F)C(F)(F)C(F)(F)C(F)(F)F,inactive
3,C#C[C@]1(O)CC[C@H]2[C@@H]3CCc4cc(OC)ccc4[C@H]3CC[C@@]21C,inactive
4,O=C(O)C(F)(F)C(F)(F)OC(F)(F)F,inactive
5,CCCCCCCCCCCCCCCC[N+](C)(C)Cc1ccccc1,inactive
6,CCO[Si](CCC(F)(F)C(F)(F)C(F)(F)C(F)(F)C(F)(F)C(F)(F)F)(OCC)OCC,inactive
7,c1ccc(B(c2ccccc2)c2ccccc2)cc1,inactive
8,COC(=O)C1CCC(C(=O)OC)CC1 (stereo not given),inactive
9,CCCCCCC(C)OC(=O)CCCCC(=O)OC(C)CCCCCC (stereo not given),inactive
10,C=CC(F)(F)C(F)(F)C(F)(F)C(F)(F)C(F)(F)C(F)(F)C(F)(F)C(F)(F)F,inactive
11,O=C(O)C(F)(F)C(F)(F)C(F)(F)F,inactive
12,OC[C@@H](O)[C@@H](O)[C@H](O)[C@@H](O)CO,inactive
13,OCC(F)(F)C(F)(F)C(F)(F)F,inactive
14,O=C(CC(=O)C(F)(F)C(F)(F)F)C(F)(F)F,inactive
15,Oc1ccc(Nc2ccccc2)cc1,inactive
16,CCCCCCCOC(=O)c1ccccc1C(=O)OCCCCCCC,inactive
17,FC(F)(F)C(F)(F)C(F)(F)C(F)(F)C(F)(F)C(F)(F)CC1CO1 (stereo not given),inactive
18,CC/C=C\CCOC(=O)c1ccccc1,inactive
19,CS(C)(=O)=O,inactive
20,C=CC(F)(F)C(F)(F)C(F)(F)C(F)(F)C(F)(F)C(F)(F)C(F)(F)C(F)(F)C=C,inactive

# — PubChem BioAssay (EPA / NIEHS)
